The panel holds about 83,000 compounds, 20% with a hit somewhere; the sample as a whole holds those more often.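 96-well plates, one dose, 48 hours. Percent growth reported; active if below 10.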 Values without a mark were called inactive. Calls of active or inactive are those of the source.
Assays:
Assay in all cases: NCI-60 one-dose screen, 48 h (100 = growth as untreated, 0 = no growth, -100 = all killed)
Conditions in all cases: 10 µM unless noted
NCI-H23 lung = tested on: NCI-H23 lung
NCI-H226 lung = tested on: NCI-H226 lung
NCI-H322M lung = tested on: NCI-H322M lung
HOP-62 NSCLC = tested on: HOP-62 NSCLC
NCI-H460 lung = tested on: NCI-H460 lung
HOP-92 NSCLC = tested on: HOP-92 NSCLC
NCI-H522 lung = tested on: NCI-H522 lung
A549/ATCC NSCLC = tested on: A549/ATCC NSCLC
786-0 renal = tested on: 786-0 renal
COLO 205 colon = tested on: COLO 205 colon
DU-145 prostate = tested on: DU-145 prostate
K-562 leukemia = tested on: K-562 leukemia
MALME-3M melanoma = tested on: MALME-3M melanoma
MDA-MB-231 breast = tested on: MDA-MB-231 breast
SF-268 CNS = tested on: SF-268 CNS
SF-295 CNS = tested on: SF-295 CNS
SF-539 CNS = tested on: SF-539 CNS
UACC-257 melanoma = tested on: UACC-257 melanoma
M14 melanoma = tested on: M14 melanoma

| Compound | growth (NCI-H23 lung) | growth (NCI-H226 lung) | growth (NCI-H322M lung) | growth (HOP-62 NSCLC) | growth (NCI-H460 lung) | growth (HOP-92 NSCLC) | growth (NCI-H522 lung) | growth (A549/ATCC NSCLC) | growth (786-0 renal) | growth (COLO 205 colon) | growth (DU-145 prostate) | growth (K-562 leukemia) | growth (MALME-3M melanoma) | growth (MDA-MB-231 breast) | growth (SF-268 CNS) | growth (SF-295 CNS) | growth (SF-539 CNS) | growth (UACC-257 melanoma) | growth (M14 melanoma) |
| --- | --- | --- | --- | --- | --- | --- | --- | --- | --- | --- | --- | --- | --- | --- | --- | --- | --- | --- | --- |
| O=C(O)CNC(=O)CN1C(=O)c2ccccc2C1=O | 102% | 89.1% | 104% | 88.3% | 103% | 97.4% | 100% | 81.6% | 98.4% | 104% | 120% | 85.8% | 98.6% | 114% | 106% | 103% | 107% | 76.6% | 92.7% |
| O=C1/C(=C/c2ccc(O)cc2)COc2ccc(-c3ccccc3)cc21 | 95.9% | 102% | 94.1% | 80.1% | 66% | 84.5% | 84.2% | 90.4% | 21.4% | 90.7% | 59.7% | 39.3% | 116% | 94.6% | 69.1% | 89.8% | 90.7% | 92.7% | 86.6% |
| COc1nccnn1 | 107% | 96.2% | 91% | 114% | 122% | 69.5% | 109% | 102% | 104% | 112% | 96.2% | 80.7% | 120% | 110% | 114% | 136% | 104% | 109% | 108% |
| Cc1c([N+](=O)[O-])cc(C(C)(C)C)cc1[N+](=O)[O-] | 97.4% | 91.3% | 117% | 76.2% | 102% | 96.4% | 60.2% | 81.8% | 104% | 114% | 107% | 112% | 118% | 107% | 93.3% | 97.6% | 104% | 85.4% | 107% |
| O=C1Nc2c(ccc(Cl)c2Cl)/C1=C/c1ccc([N+](=O)[O-])cc1 | 91.3% | 159% | 84.9% | 90.6% | 107% | 95.5% | 88.7% | 29.2% | 59.7% | 114% | 108% | 89.5% | 84.4% | 94.2% | 93.3% | 76.7% | 95.4% | 72% | 104% |
| CC(C)(O)C1CCCN1C(=O)c1ccccc1I (stereo unspecified) | 94.6% | 89.4% | 101% | 95.4% | 85.8% | 58.6% | 83.9% | 92.1% | 87.7% | 105% | 111% | 83.5% | 109% | 84% | 91.5% | 84.4% | 105% | 104% | 95.1% |
| CCN(CC)CCSCCCNc1c(C)cnc2cc(Cl)ccc12 | 89.8% | 100% | 90.8% | 85.2% | 96.8% | 81.6% | 102% | 95.9% | 82.7% | 61.4% | 88.2% | 5.33% (active) | 87% | 61.9% | 81% | 90.5% | 71% | 113% | 89.5% |
| CN(C)C(=O)OCc1nc2c(N3CCOCC3)nc(-c3ccccc3)nc2n1C | -67.3% (active) | -66.1% (active) | 53.4% | -46.9% (active) | -71.8% (active) | -68.4% (active) | -46.8% (active) | -29.6% (active) | -71.3% (active) | -70.5% (active) | -74.4% (active) | 5.32% (active) | -92.8% (active) | -86.5% (active) | -59.9% (active) | 29.9% | -98.3% (active) | -65.4% (active) | -54.5% (active) |
| CCCc1cc2c(cc1Br)OCO2 | 96.2% | 106% | 108% | 84% | 106% | 86.9% | 87.9% | 80.7% | 89.3% | 109% | 111% | 121% | 117% | 113% | 106% | 96.5% | 98.8% | 91.5% | 88.5% |
